In the supplement of paper PMC6522484:
± gives the standard deviation of the averaged measurements.

Experiments:
DLD1 [1] = test: cell viability (CellTiter-Glo) relative to plate median (fraction of plate median); higher = more viable cells; conditions: 5 µM; treatment time 24 h; reporter: 7TFP
Outline: (§1)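 Per-well firefly luciferase or CellTiterGlo luminescence, normalised to the plate median, is what is reported. It was measured in colorectal cancer cells with stable lentiviral TCF/Wnt firefly luciferase reporters after a 24 h treatment with library compounds at a final 5 µM. The mean of two independent replicates is given.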

HCT116 = test: as above; conditions: 5 µM; treatment time 24 h; reporter: TCF4/Wnt
Outline: as §1

SW480 [2] = test: as above; conditions: 5 µM; treatment time 24 h; reporter: 7TFP
Outline: as §1

DLD1 [3] = test: TCF/Wnt firefly luciferase reporter signal relative to plate median (fraction of plate median); higher = higher Wnt reporter signal; conditions: 5 µM; treatment time 24 h; reporter: 7TFP
Outline: as §1

SW480 [4] = test: as above; conditions: 5 µM; treatment time 24 h; reporter: 7TFP
Outline: as §1

SMILES | cell viability (DLD1 [1]) | cell viability (HCT116) | cell viability (SW480 [2]) | TCF/Wnt firefly luciferase reporter signal (DLD1 [3]) | TCF/Wnt firefly luciferase reporter signal (SW480 [4])
CNC(Cc1c[nH]c2ccccc12)C(=O)O (stereo not given) | 1.06 ± 0.11 | 0.975 ± 0.0057 | 1 ± 0.011 | 1.03 ± 0.13 | 0.98 ± 0.13
CC(C)(C)[C@]1(O)C[C@@H]2OC(=O)C[C@@]23C(=O)O[C@@H]2OC(=O)[C@H](O)[C@]213 | 0.922 ± 0.033 | 1.03 ± 0.05 | 1.01 ± 0.077 | 1.17 ± 0.042 | 1.07 ± 0.1
CC1=C2C(=CO[C@H](C)[C@H]2C)C(O)=C(C(=O)O)C1=O | 0.939 ± 0.076 | 1 ± 0.022 | 0.923 ± 0.027 | 0.861 ± 0.13 | 0.9055 ± 0.0035
C/C(=C\c1csc(C)n1)[C@@H]1C[C@@H]2O[C@@H]2CCC[C@H](C)[C@H](O)[C@@H](C)C(=O)C(C)(C)[C@@H](O)CC(=O)O1 [Epothilone A] | 1.09 ± 0.021 | 0.464 ± 0.073 | 1.14 ± 0.099 | 0.732 ± 0.076 | 0.8595 ± 0.0078
N#C[C@H](O[C@@H]1O[C@H](CO[C@@H]2O[C@H](CO)[C@@H](O)[C@H](O)[C@H]2O)[C@@H](O)[C@H](O)[C@H]1O)c1ccccc1 | 1.01 ± 0.09 | 1.04 ± 0.089 | 1.01 ± 0.042 | 0.757 ± 0.0042 | 0.916 ± 0.071
COc1ccc2c(c1)[nH]c1c(C)nccc12 | 0.98 ± 0.028 | 0.904 ± 0.04 | 0.964 ± 0.036 | 0.623 ± 0.067 | 0.625 ± 0.097
O=C(O)CC[N+](=O)[O-] [BOVINOCIDIN (3-nitropropionic acid)] | 0.951 ± 0.025 | 1.05 ± 0.042 | 0.986 ± 0.02 | 1.01 ± 0.042 | 1.05 ± 0.1
COc1ccc2c(c1OC)C(=O)O[C@H]2[C@H]1c2cc3c(cc2CCN1C)OCO3 | 1.06 ± 0.09 | 1.04 ± 0.061 | 0.9915 ± 0.0078 | 1.08 ± 0.028 | 1.03 ± 0.069
N#C/C(=C\c1ccc(O)cc1)C(=O)O [alpha-CYANO-4-HYDROXYCINNAMIC ACID] | 1.01 ± 0.014 | 1.04 ± 0.058 | 0.9385 ± 0.0078 | 0.996 ± 0.034 | 0.913 ± 0.033
COc1cc(O)c2c(=O)oc3cc(O)cc(C)c3c2c1 [Alternariol-9-methylether] | 0.979 ± 0.044 | 1.03 ± 0.073 | 1.01 ± 0.042 | 0.946 ± 0.1 | 1.06 ± 0.064
C=CCN1CC[C@]23c4c5ccc(O)c4O[C@H]2C(=O)CC[C@@]3(O)[C@H]1C5 | 1.04 ± 0.05 | 0.936 ± 0.011 | 1.08 ± 0.014 | 0.959 ± 0.011 | 0.918 ± 0.019
COC1=C[C@@H]2[C@@H]3Cc4ccc(OC)c(O)c4[C@]2(CCN3C)CC1=O | 0.973 ± 0.0085 | 0.925 ± 0.017 | 0.987 ± 0.033 | 1.03 ± 0.11 | 0.997 ± 0.16
C[C@@H]1C[C@H](C)C[C@H](C)[C@@H](O)CC(=O)O[C@H]([C@@H]2CCC[C@H]2C(=O)O)C/C=C/C=C(/C#N)[C@H](O)[C@@H](C)C1 [Borrelidin] | 0.894 ± 0.067 | 0.817 ± 0.18 | 1.01 ± 0.02 | 0.989 ± 0.059 | 1.06 ± 0.095
c1ccc2c(c1)sc1ccccc12 | 1 ± 0.026 | 0.97 ± 0.11 | 1.01 ± 0.049 | 0.867 ± 0.033 | 0.935 ± 0.036
COc1cc([C@@H]2c3cc4c(cc3[C@H](OC(C)=O)[C@H]3COC(=O)[C@H]23)OCO4)cc(OC)c1OC | 0.91 ± 0.17 | 0.567 ± 0.042 | 1.205 ± 0.0071 | 0.759 ± 0.0078 | 0.702 ± 0.02
COc1cccc(C=O)c1OC | 1.01 ± 0.022 | 1.1 ± 0.15 | 1 ± 0.043 | 1.03 ± 0.073 | 0.914 ± 0.088
COc1cc2c3cc1Oc1c(OC)c(OC)cc4c1[C@@H](Cc1cccc(c1)Oc1ccc(c(O)c1)C[C@@H]3N(C)CC2)N(C)CC4 | 1.03 ± 0.045 | 1 ± 0.028 | 1.12 ± 0.05 | 0.9605 ± 0.00071 | 1.12 ± 0.064
